From PubChem BioAssay
Rtt109 Vps75 = inhibitors of Candida albicans Rtt109/Vps75 histone acetyltransferase; Q5AAJ8; inhibition, % at 34.9 µM; purified Rtt109/Vps75, ThioGlo CoA-SH fluorescence, 4 h; hit rate 0.16% among 330,000; AID 540336;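 active = inhibition of at least 50% in every replicate; inconclusive = best replicate reaches 50% inhibition but some replicates fall short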
Target sequence (Q5AAJ8 whole entry, looked up): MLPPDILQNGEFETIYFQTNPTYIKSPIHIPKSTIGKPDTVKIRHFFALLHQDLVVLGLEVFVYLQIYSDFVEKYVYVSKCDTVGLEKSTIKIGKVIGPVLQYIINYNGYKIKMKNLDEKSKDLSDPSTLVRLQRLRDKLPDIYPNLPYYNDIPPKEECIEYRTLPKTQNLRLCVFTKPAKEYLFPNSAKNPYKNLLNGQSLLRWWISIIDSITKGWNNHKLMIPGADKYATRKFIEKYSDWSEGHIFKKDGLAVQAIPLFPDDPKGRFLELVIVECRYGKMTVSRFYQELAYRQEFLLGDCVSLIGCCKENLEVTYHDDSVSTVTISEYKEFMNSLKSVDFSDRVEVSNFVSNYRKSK
PHOSPHO1 block = blocks human PHOSPHO1 phosphatase activity. hit rate 1.1% among 290,000. Q8TCT1. recombinant PHOSPHO1, absorbance phosphatase assay. inhibition, % at 13.3 µM; in the data active = inhibition above about 60%
Target sequence (Q8TCT1 whole entry, looked up): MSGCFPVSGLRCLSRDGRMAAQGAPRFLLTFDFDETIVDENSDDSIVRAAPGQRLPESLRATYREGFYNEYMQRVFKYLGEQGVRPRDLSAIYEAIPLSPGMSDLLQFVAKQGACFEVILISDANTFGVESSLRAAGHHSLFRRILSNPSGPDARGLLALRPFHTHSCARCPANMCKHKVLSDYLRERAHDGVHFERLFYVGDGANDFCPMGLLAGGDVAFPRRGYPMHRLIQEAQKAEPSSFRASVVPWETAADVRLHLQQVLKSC
Platelet DG rel = platelet dense granule release activity. human platelet-rich plasma, SFLLRN dense granule ATP release, luminescence. inhibition, %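 (compounds screened at 7.5 µM in platelet-rich plasma)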. hit rate 0.22% among 300,000;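 active = mean replicate score, as percent of positive control, at or above 50; inconclusive = mean below 50 but at least one replicate at or above 50; inactive = mean and every replicate below 50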
SKKanGAS inh = SKKanGAS growth inhibition. S. pyogenes SKKanGAS, kanamycin growth, BacTiter-Glo, 6 h. inhibition, % at 7.5 µM. hit rate 1.3% among 300,000. AID 1662;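 active = mean replicate score, as percent of positive control median, at least 50; inconclusive = mean below 50 but one replicate at or above 50; inactive = mean and every replicate below 50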;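 note: strain carries kanamycin resistance gene driven by streptokinase promoter and grows in 40 µg/ml kanamycin; loss of luminescence reflects streptokinase promoter inhibition or plain growth inhibition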
WT yeast gro inh = growth inhibition of WT yeast, mitochondrial fusion screen. mitochondrial fusion phenotypic screen, WT strain. AID 1362. hit rate 2.1% among 190,000. inhibition, % at 10 µM; in the data active = inhibition above about 58%; tested in S. cerevisiae
TPT1 inhibitor = C. albicans TPT1 enzyme inhibition; hit rate 0.81% among 300,000; AID 1962; inhibition, % at 5 µM; recombinant caTPT1, FP RNA substrate dephosphorylation;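 active = inhibition above the mean of all tested compounds plus 3 SD, set per screening campaign, cut at about 24% in these data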
Of the large screens only hits and unclear results are named; the others gave an inactive call. Compounds with a hit are over-represented: about 3.9% of the library has one in this group of screens.

O=C(Nc1ccncc1)C1CCN(S(=O)(=O)c2ccc(Cl)cc2)CC1	none (no result: PHOSPHO1 block, WT yeast gro inh)
C=CCn1c(O)c(N=NC(=S)Nc2cccc(C)c2)c2ccccc21	SKKanGAS inh 94
CC1CCN(S(=O)(=O)c2cccc(C(=O)Nc3nncs3)c2)CC1	none (no result: WT yeast gro inh)
O=C(CN1CC[n+]2c(-c3cccs3)csc21)c1ccc(-c2ccccc2)cc1	WT yeast gro inh 69
CC(C)C(NS(=O)(=O)c1ccccc1F)C(=O)OCC(=O)NCc1ccco1 (stereo not drawn)	none (no result: PHOSPHO1 block, Platelet DG rel, SKKanGAS inh, WT yeast gro inh, TPT1 inhibitor)
CCN(CC)C(=O)c1nc[nH]c1C(=O)N1CCc2ccccc2C1	none (no result: PHOSPHO1 block, Platelet DG rel, SKKanGAS inh, WT yeast gro inh, TPT1 inhibitor)
CCOC(=O)C1CCN(c2ccc([N+](=O)[O-])c(C(C)=O)c2)CC1	Rtt109 Vps75 115
CCOC(=O)c1ccc(COC(=O)c2ccc3c(c2)-c2ccccc2C3=O)cc1	none
Cn1cc(S(=O)(=O)N2CCOCC2)cc1C(=O)Nc1ccc(Cl)cc1	Platelet DG rel 99.1 (no result: WT yeast gro inh)
Cc1ccc(N(C(=O)c2ccccc2Cl)C2=NC(C)CS2)c(C)c1 (stereo not drawn)	WT yeast gro inh 72
COc1ccc(-c2cc(C(=O)N3CCN(c4ncccn4)CC3)c3ccccc3n2)c(OC)c1	WT yeast gro inh 59.1
CCOC(=O)N1CCN(c2cc(=O)n(-c3cccc(Br)c3)c(=O)[nH]2)CC1	none
O=[N+]([O-])c1cc(Cl)ccc1NCCNc1ncc(C(F)(F)F)cc1Cl	none
C[C@@H](N)C(=O)NC[C@H]1CC[C@H](C(=O)N[C@@H](Cc2ccccc2)C(=O)O)CC1	none (no result: WT yeast gro inh, TPT1 inhibitor)
c1ccc2cc(CSCc3nc4ccccc4[nH]3)ccc2c1	WT yeast gro inh 74
Cc1ccc(C(=O)NCCNC(=O)COc2ccc(Cl)cc2)cn1	none (no result: WT yeast gro inh)
CC1=C(C(=O)Nc2ccccc2)C(c2ccncc2)C(C#N)=C(SCC(=O)Nc2ccccc2)N1 (stereo not drawn)	PHOSPHO1 block 71
O=C(CCC1N=C2c3ccccc3N=C(SCC(=O)NCC3CCCO3)N2C1=O)NCc1ccc(F)cc1 (stereo not drawn)	none (no result: WT yeast gro inh)
CN(C)c1ccc(/C=N\Nc2ccccn2)cc1	none (no result: WT yeast gro inh)
Cc1ccc(S(=O)(=O)N2CCN(c3ccccc3)CC2)s1	none (no result: PHOSPHO1 block, Platelet DG rel, SKKanGAS inh, WT yeast gro inh, TPT1 inhibitor)
COC(=O)c1cn(C(=O)c2ccc(C)cc2C)c2ccccc12	SKKanGAS inh inconclusive, WT yeast gro inh 60.5
COc1ccc(C(CNC(=O)c2nn(-c3ccccc3)c(=O)c3ccccc23)N2CCOCC2)cc1 (stereo not drawn)	none (no result: PHOSPHO1 block, Platelet DG rel, SKKanGAS inh, WT yeast gro inh, TPT1 inhibitor)
CSCCc1nc(SCC(=O)Nc2nnc(C)s2)[nH]c1C	PHOSPHO1 block 68
Cc1ccc(C)c(S(=O)(=O)N2CCN(C(=O)CCC(=O)NCc3ccc(Cl)cc3Cl)CC2)c1	none (no result: PHOSPHO1 block, Platelet DG rel, SKKanGAS inh, WT yeast gro inh, TPT1 inhibitor)
CC1CCCN(c2ccc([N+](=O)[O-])s2)C1 (stereo not drawn)	none (no result: TPT1 inhibitor)
CCOC(=O)c1cnc2ccc(OCC)cc2c1NCc1ccccc1	WT yeast gro inh 86
CC(C)Cn1c(O)c(/C=C2\C=NN=C2c2ccccc2)sc1=S	WT yeast gro inh 63
CCOC(=O)C1=C(Cc2ccc(OC)cc2)C(=O)c2ccccc2C1=O	PHOSPHO1 block 71.2 (no result: Platelet DG rel, SKKanGAS inh, TPT1 inhibitor)
Cc1oc(-c2ccc(Cl)cc2)cc1-c1nn2c(-c3ccco3)nnc2s1	PHOSPHO1 block 92 (no result: Rtt109 Vps75, Platelet DG rel, SKKanGAS inh, WT yeast gro inh, TPT1 inhibitor)
CC1CN(S(=O)(=O)c2cccc(C(=O)OCC(=O)c3cccs3)c2)CC(C)O1 (stereo not drawn)	none
Cc1nc(C(=O)Nc2cccc(Cl)c2)nn1-c1cc(OC(C)C)c(Cl)cc1Cl	WT yeast gro inh 67
CC/C(=C\c1ccc(N(C)C)cc1)c1ccncc1	none (no result: PHOSPHO1 block, Platelet DG rel, SKKanGAS inh, WT yeast gro inh, TPT1 inhibitor)
Cc1cccc(N2CCN(Cc3nc(-c4ccccc4Cl)oc3C)CC2)n1	none
Cc1ccc(NC(=O)c2ccccc2NS(=O)(=O)c2ccc(F)cc2)cc1S(=O)(=O)N1CCCCC1	SKKanGAS inh 60.2
Cc1ccc(-n2c(N)c(C#N)c(-c3ccc(Cl)cc3)c(C#N)c2=O)cc1	Platelet DG rel 74.6
Cc1cnc(NC(=O)c2ccc(-c3nc4ccccc4s3)o2)s1	PHOSPHO1 block 105
Cc1ccc2nc(CSc3nc(C)ccc3C#N)[nH]c2c1	PHOSPHO1 block 100
COc1cccc(O)c1CN1CCC(Oc2ccc(C(=O)NCc3ccccn3)cc2)CC1	none (no result: WT yeast gro inh)
CCCC(=O)NC(c1ccc(C(C)C)cc1)c1ccc2cccnc2c1O (stereo not drawn)	SKKanGAS inh 84.2 (no result: PHOSPHO1 block, WT yeast gro inh)
Cc1ccccc1NC(=S)NC(=O)c1cncc(Br)c1	none
O=c1cc(CSc2ccc(Cl)cc2)nc(-c2ccccn2)[nH]1	SKKanGAS inh 97 (no result: PHOSPHO1 block, WT yeast gro inh)
C=CCn1c(COc2ccc(F)cc2)nnc1SCC(=O)NC(=O)NCc1ccco1	PHOSPHO1 block 93
Cn1c(=O)c(C(=O)NNC(=O)c2cccc(Cl)c2)c(O)c2ccccc21	SKKanGAS inh 61.7 (no result: WT yeast gro inh)
CC(C)N(C(=O)[C@H]1C[C@H](CC(=O)NCCCn2ccnc2)C(=O)N2CCc3c([nH]c4cc(CCC(=O)N(C)C)ccc34)[C@]12C)C(C)C	none (no result: PHOSPHO1 block, Platelet DG rel, SKKanGAS inh, WT yeast gro inh, TPT1 inhibitor)
O=C1CN(C(=O)/C=C/c2ccc(Cl)cc2)c2ccccc2N1	Rtt109 Vps75 56
CCOC(=O)c1sc(N2C(=O)C(O)=C(C(=O)c3ccco3)C2c2cccc([N+](=O)[O-])c2)nc1C (stereo not drawn)	SKKanGAS inh 65 (no result: WT yeast gro inh)
CCOC(=O)c1sc2nc(Cc3ccc(Cl)cc3)[nH]c(=S)c2c1C	SKKanGAS inh 57.8
O=C(/C=C/Nc1ccc(F)cc1F)c1ccco1	Platelet DG rel 53
C/C(=N/Nc1nc(-c2ccccc2)cc(-c2ccc(F)cc2)n1)c1cccc(N)c1	WT yeast gro inh 68
COc1cccc(CN(C)C(=O)c2ccccc2Sc2ccccc2C#N)c1OC	none (no result: WT yeast gro inh, TPT1 inhibitor)
CCc1ccc(NC(=O)CSc2nncn2-c2cccnc2)cc1	none (no result: WT yeast gro inh)
O=C(COC(=O)CCCOc1ccc(Cl)cc1Cl)Nc1cccc(Cl)c1	WT yeast gro inh 70
Cn1c(CN2CCCC2)nc2cc(NC(=O)c3ccc(Cl)cc3)ccc21	none
Cc1cc(C)n(-c2nc(SCC(=O)Nc3nccs3)c3c4c(sc3n2)COC(C)(C)C4)n1	SKKanGAS inh 57.9
O=C(O)c1ccc(N/N=C2/CCCc3ccccc32)cc1	none (no result: WT yeast gro inh)
Cc1ccc(NC(=O)CC(=O)c2ccc([N+](=O)[O-])cc2)cc1S(=O)(=O)Nc1cccc(Cl)c1	none
CN(C)c1ccc(/C=N/Nc2ccc(-n3ccnc3)nn2)cc1	PHOSPHO1 block 85.7
CC1CCCC(NC(=O)COC(=O)Cc2cn3ccsc3n2)C1C (stereo not drawn)	PHOSPHO1 block 96 (no result: Platelet DG rel, SKKanGAS inh, TPT1 inhibitor)
CCc1ccc(-c2cn(C3CCCCC3)c(=S)[nH]2)cc1	WT yeast gro inh 68.2
C=CCNC(=S)NNC(=O)c1ccc(OCCCC)cc1	none
COC(=O)c1ccc2nc(-c3ccc4c(c3)OCO4)cn2c1	none
CN(C)c1ccc(/C=C2/C[N+](C)(C)C/C(=C/c3ccc(N(C)C)cc3)C2=O)cc1	none (no result: PHOSPHO1 block, Platelet DG rel, SKKanGAS inh, WT yeast gro inh, TPT1 inhibitor)
Brc1ccc(C2=Nn3c(nnc3-c3n[nH]c4c3CCC4)SC2)cc1	none
Cc1ccc(CCNC(=O)C2CCN(S(=O)(=O)N3CCOCC3)CC2)cc1	none (no result: WT yeast gro inh)
COc1cc2c(C(=O)N3CCN(c4ccccc4C)CC3)c(C)oc2cc1Br	SKKanGAS inh 51
O=C(c1ccccc1Cl)N1N=C(c2ccc(Br)cc2)CC1c1nc2ccccc2[nH]1 (stereo not drawn)	WT yeast gro inh 73
Nn1c(COc2cccc(Br)c2)nnc1SCC(=O)N1CCc2ccccc2C1	PHOSPHO1 block 82
O=c1[nH]c2ccc(NC(=S)Nc3ccccc3Cl)cc2[nH]1	Platelet DG rel 54
